# The panel holds about 79,000 compounds, 15% with a hit somewhere; the sample as a whole holds those more often. Values without a mark were called inactive. The source made the active and inactive calls. No stated cut-off is given here; in the data, active means growth inhibition above about 70%; inactive means the rest.
# Key:
# [1] = NCI Yeast Anticancer Drug Screen. Data for the rad52 strain (AID 147);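 further: 0% = growth of vehicle-treated control cultures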; settings: S. cerevisiae rad52 mutant growth inhibition, hits give high values
# In short: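 Inhibition of yeast growth, referenced to vehicle controls, was the measured output for a strain with defective DNA damage repair.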
# [2] = NCI Yeast Anticancer Drug Screen. Data for the rad50EPP+ strain (AID 151);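 further: 0% = growth of vehicle-treated control cultures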; settings: S. cerevisiae rad50 mutant strain, hits give high values
# In short: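 Genetically defined yeast (rad50EPP+, DNA damage repair alteration) is grown with compound, and inhibition of growth is expressed relative to vehicle-treated controls.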
# [3] = NCI Yeast Anticancer Drug Screen. Data for the rad50 strain (AID 155);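 further: 0% = growth of vehicle-only cultures of the same strain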; settings: S. cerevisiae rad50 strain growth inhibition, hits give high values
# In short: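 Growth of the mutant yeast was measured after compound exposure and referenced to vehicle-treated cultures.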
# [4] = NCI Yeast Anticancer Drug Screen. Data for the mec2-1 strain (AID 157); settings: S. cerevisiae mec2-1 strain, hits give high values
# In short: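 Each compound was tested on mec2-1 yeast, a strain altered in DNA damage repair or cell cycle control. Growth inhibition is reported relative to vehicle.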
# [5] = NCI Yeast Anticancer Drug Screen. Data for the rad14 strain (AID 159);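 further: 0% = growth of vehicle-treated control cultures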; settings: S. cerevisiae rad14 strain growth inhibition, hits give high values
# In short: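 Here, inhibition of yeast growth was measured after compound exposure, using a strain with a genetic defect in DNA damage repair and vehicle-treated cultures as the reference.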
# [6] = NCI Yeast Anticancer Drug Screen. Data for the sgs1 mgt1 strain (AID 161);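 further: 0% = growth of cultures given vehicle only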; settings: S. cerevisiae sgs1 mgt1 strain, hits give high values
# In short: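 Read-out: growth inhibition vs vehicle controls. Cells: mutant yeast strain deficient in DNA damage repair.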
# [7] = NCI Yeast Anticancer Drug Screen. Data for the CLN2oe strain (AID 163);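 further: 0% = growth of vehicle-only control cultures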; settings: S. cerevisiae CLN2oe strain, hits give high values
# In short: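 First, the altered yeast strain was treated with each compound; second, its growth was measured; finally, inhibition was derived by comparison with vehicle controls.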
# [8] = NCI Yeast Anticancer Drug Screen. Data for the cln2 rad14 strain (AID 165);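 further: 0% = growth equal to vehicle treated cultures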; settings: S. cerevisiae cln2 rad14 strain, hits give high values
# In short: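 Test compounds were added to cln2 rad14 yeast cultures; inhibition of growth was then determined by comparison with vehicle treatment.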
# [9] = NCI Yeast Anticancer Drug Screen. Data for the wt2 strain (AID 169);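 further: 0% = growth of vehicle-treated yeast cultures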; settings: S. cerevisiae wt2 strain growth inhibition, hits give high values
# In short: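 The panel's yeast strains carry defined changes in DNA repair or cell cycle genes. Each strain is grown with compound, and growth loss is scored relative to vehicle.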
# [10] = NCI Yeast Anticancer Drug Screen. Data for the mlh1 strain (AID 171);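 further: 0% = growth of vehicle-treated control cultures of the same strain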; settings: S. cerevisiae mlh1 strain growth inhibition, hits give high values
# In short: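 Inhibition values reflect reduced yeast growth in the presence of compound, referenced to vehicle controls, using a strain chosen for its alteration in DNA repair or cell cycle control.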
# [11] = NCI Yeast Anticancer Drug Screen. Data for the sgs1 strain (AID 173);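 further: 0% = growth of vehicle-only control cultures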; settings: S. cerevisiae sgs1 mutant, hits give high values
# In short: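 Vehicle-treated cultures served as reference for growth inhibition of a yeast strain altered in DNA damage repair or cell cycle control after compound exposure.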
# [12] = NCI Yeast Anticancer Drug Screen. Data for the mlh1 rad18 strain (AID 175); settings: S. cerevisiae mlh1 rad18 strain growth inhibition, hits give high values
# In short: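 Inhibition values reflect reduced growth of mutant yeast versus vehicle-treated controls following compound exposure; the mutations affect DNA damage repair.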
# [13] = NCI Yeast Anticancer Drug Screen. Data for the rad18 strain (AID 177); settings: S. cerevisiae rad18 mutant growth inhibition, hits give high values
# In short: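 Steps: expose repair-mutant yeast to compound; measure growth; express as inhibition relative to vehicle control.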
# [14] = NCI Yeast Anticancer Drug Screen. Data for the wt1 strain (AID 149);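 further: 0% = growth of vehicle-treated wt1 cultures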; settings: S. cerevisiae wt1 strain (SPY 50644) growth inhibition, hits give high values
# In short: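 Measured: growth of wt1 yeast under compound versus vehicle treatment, reported as inhibition.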
# [15] = NCI Yeast Anticancer Drug Screen. Data for the bub3 strain (AID 167); settings: S. cerevisiae bub3 mutant strain, hits give high values
# In short: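 Whole-cell yeast assay. The mutant strain was incubated with compounds, and growth inhibition was determined by comparison with vehicle-treated cells.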
# [16] = at 5.0 µM (retest, dose inferred, filed as 0.5)
# [17] = at 50.0 µM (retest, dose inferred, filed as 5.0)
structure (smiles),measurement,setting,value
CCCCC(CC)C(=O)Oc1ccc(C(=O)c2ccccc2)c(O)c1 (stereo not drawn),growth inhibition,[1]; at 1.2 µM,4%
same,growth inhibition,[1]; at 3.7 µM,3%
same,growth inhibition,[1]; at 11.0 µM,6%
same,growth inhibition,[1]; at 33.0 µM,61%
same,growth inhibition,[1]; at 100.0 µM,98% (active)
same,growth inhibition,[2]; at 1.2 µM,8%
same,growth inhibition,[2]; at 3.7 µM,13%
same,growth inhibition,[2]; at 11.0 µM,20%
same,growth inhibition,[2]; at 33.0 µM,54%
same,growth inhibition,[2]; at 100.0 µM,88% (active)
same,growth inhibition,[3]; at 1.2 µM,7%
same,growth inhibition,[3]; at 3.7 µM,4%
same,growth inhibition,[3]; [16],50%
same,growth inhibition,[3]; at 11.0 µM,15%
same,growth inhibition,[3]; at 33.0 µM,56%
same,growth inhibition,[3]; [17],76% (active)
same,growth inhibition,[3]; at 50.0 µM,74.9% (active)
same,growth inhibition,[3]; at 100.0 µM,96% (active)
same,growth inhibition,[4]; at 1.2 µM,10%
same,growth inhibition,[4]; at 3.7 µM,15%
same,growth inhibition,[4]; [16],53%
same,growth inhibition,[4]; at 11.0 µM,19%
same,growth inhibition,[4]; at 33.0 µM,61%
same,growth inhibition,[4]; [17],79% (active)
same,growth inhibition,[4]; at 50.0 µM,75.2% (active)
same,growth inhibition,[4]; at 100.0 µM,98% (active)
same,growth inhibition,[5]; at 1.2 µM,-5%
same,growth inhibition,[5]; at 3.7 µM,-6%
same,growth inhibition,[5]; at 11.0 µM,-8%
same,growth inhibition,[5]; at 33.0 µM,29%
same,growth inhibition,[5]; at 100.0 µM,97% (active)
same,growth inhibition,[6]; [16],-32%
same,growth inhibition,[6]; [17],91% (active)
same,growth inhibition,[6]; at 50.0 µM,82% (active)
same,growth inhibition,[7]; at 1.2 µM,0%
same,growth inhibition,[7]; at 3.7 µM,17%
same,growth inhibition,[7]; at 11.0 µM,19%
same,growth inhibition,[7]; at 33.0 µM,50%
same,growth inhibition,[7]; at 100.0 µM,97% (active)
same,growth inhibition,[8]; [16],48%
same,growth inhibition,[8]; [17],88% (active)
same,growth inhibition,[8]; at 50.0 µM,65%
same,growth inhibition,[9]; at 1.2 µM,-18%
same,growth inhibition,[9]; at 3.7 µM,-7%
same,growth inhibition,[9]; at 11.0 µM,-4%
same,growth inhibition,[9]; at 33.0 µM,37%
same,growth inhibition,[9]; at 100.0 µM,97% (active)
same,growth inhibition,[10]; at 1.2 µM,-9%
same,growth inhibition,[10]; at 3.7 µM,-10%
same,growth inhibition,[10]; at 11.0 µM,3%
same,growth inhibition,[10]; at 33.0 µM,55%
same,growth inhibition,[10]; at 100.0 µM,97% (active)
same,growth inhibition,[11]; at 1.2 µM,10%
same,growth inhibition,[11]; at 3.7 µM,9%
same,growth inhibition,[11]; at 11.0 µM,20%
same,growth inhibition,[11]; at 33.0 µM,63%
same,growth inhibition,[11]; at 100.0 µM,97% (active)
same,growth inhibition,[12]; [16],38%
same,growth inhibition,[12]; [17],77% (active)
same,growth inhibition,[12]; at 50.0 µM,69.3%
same,growth inhibition,[13]; at 1.2 µM,-4%
same,growth inhibition,[13]; at 3.7 µM,0%
same,growth inhibition,[13]; at 11.0 µM,17%
same,growth inhibition,[13]; at 33.0 µM,53%
same,growth inhibition,[13]; at 100.0 µM,97% (active)
CCC(NC(C)c1ccccc1)C(=O)c1ccc(OCc2ccccc2)c(OCc2ccccc2)c1 (stereo not drawn),growth inhibition,[14]; at 1.2 µM,22%
same,growth inhibition,[14]; at 3.7 µM,18%
same,growth inhibition,[14]; at 11.0 µM,6%
same,growth inhibition,[14]; at 33.0 µM,2%
same,growth inhibition,[14]; at 100.0 µM,-15%
same,growth inhibition,[2]; at 1.2 µM,8%
same,growth inhibition,[2]; at 3.7 µM,7%
same,growth inhibition,[2]; at 11.0 µM,10%
same,growth inhibition,[2]; at 33.0 µM,24%
same,growth inhibition,[2]; at 100.0 µM,43%
same,growth inhibition,[3]; at 1.2 µM,-8%
same,growth inhibition,[3]; at 3.7 µM,9%
same,growth inhibition,[3]; [16],11%
same,growth inhibition,[3]; at 11.0 µM,22%
same,growth inhibition,[3]; at 33.0 µM,14%
same,growth inhibition,[3]; [17],38%
same,growth inhibition,[3]; at 50.0 µM,-12.7%
same,growth inhibition,[3]; at 100.0 µM,1%
same,growth inhibition,[4]; at 1.2 µM,39%
same,growth inhibition,[4]; at 3.7 µM,23%
same,growth inhibition,[4]; [16],9%
same,growth inhibition,[4]; at 11.0 µM,35%
same,growth inhibition,[4]; at 33.0 µM,31%
same,growth inhibition,[4]; [17],97% (active)
same,growth inhibition,[4]; at 50.0 µM,15.3%
same,growth inhibition,[4]; at 100.0 µM,30%
same,growth inhibition,[5]; at 1.2 µM,-1%
same,growth inhibition,[5]; at 3.7 µM,3%
same,growth inhibition,[5]; at 11.0 µM,3%
same,growth inhibition,[5]; at 33.0 µM,3%
same,growth inhibition,[5]; at 100.0 µM,-12%
same,growth inhibition,[6]; [16],-21%
same,growth inhibition,[6]; [17],15%
same,growth inhibition,[6]; at 50.0 µM,28.2%
same,growth inhibition,[7]; at 1.2 µM,-4%
same,growth inhibition,[7]; at 3.7 µM,-3%
same,growth inhibition,[7]; at 11.0 µM,-14%
same,growth inhibition,[7]; at 33.0 µM,-16%
same,growth inhibition,[7]; at 100.0 µM,-29%
same,growth inhibition,[8]; [16],-9%
same,growth inhibition,[8]; [17],30%
same,growth inhibition,[8]; at 50.0 µM,0.35%
same,growth inhibition,[15]; at 1.2 µM,-47%
same,growth inhibition,[15]; at 3.7 µM,-38%
same,growth inhibition,[15]; [16],-7%
same,growth inhibition,[15]; at 11.0 µM,-48%
same,growth inhibition,[15]; at 33.0 µM,-67%
same,growth inhibition,[15]; [17],1%
same,growth inhibition,[15]; at 50.0 µM,22.8%
same,growth inhibition,[15]; at 100.0 µM,-81%
same,growth inhibition,[9]; at 1.2 µM,-12%
same,growth inhibition,[9]; at 3.7 µM,-12%
same,growth inhibition,[9]; at 11.0 µM,-13%
same,growth inhibition,[9]; at 33.0 µM,-7%
same,growth inhibition,[9]; at 100.0 µM,-6%
same,growth inhibition,[10]; at 1.2 µM,5%
same,growth inhibition,[10]; at 3.7 µM,-6%
same,growth inhibition,[10]; at 11.0 µM,3%
same,growth inhibition,[10]; at 33.0 µM,0%
same,growth inhibition,[10]; at 100.0 µM,-3%
same,growth inhibition,[11]; at 1.2 µM,8%
same,growth inhibition,[11]; at 3.7 µM,18%
same,growth inhibition,[11]; at 11.0 µM,11%
same,growth inhibition,[11]; at 33.0 µM,42%
same,growth inhibition,[11]; at 100.0 µM,19%
same,growth inhibition,[12]; [16],14%
same,growth inhibition,[12]; [17],96% (active)
same,growth inhibition,[12]; at 50.0 µM,-4.9%
same,growth inhibition,[13]; at 1.2 µM,-13%
same,growth inhibition,[13]; at 3.7 µM,-4%
same,growth inhibition,[13]; at 11.0 µM,-26%
same,growth inhibition,[13]; at 33.0 µM,-27%
same,growth inhibition,[13]; at 100.0 µM,-30%

# Reference: PubChem BioAssay (NCI)
